This is an account of results in ChEMBL document CHEMBL1961873, “Compounds: GSK PKIS; Assays: Nanosyn kinase panel” (2012).

A word on the inhibition: it is the relative decrease from the control value, in per cent.

The structures appear in SMILES notation.

In experiment [1] the target is Sphingosine kinase 1 (Homo sapiens) (UniProt Q9NYA1). The conditions noted are these: at 1 µM.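 Further: mean SPHK1 inhibition value reported from the GSK PKIS kinase panel screen.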
The target in experiment [2] is T1, Sphingosine kinase 2 (Homo sapiens) (UniProt Q9NRA0).
T1 sequence (whole entry): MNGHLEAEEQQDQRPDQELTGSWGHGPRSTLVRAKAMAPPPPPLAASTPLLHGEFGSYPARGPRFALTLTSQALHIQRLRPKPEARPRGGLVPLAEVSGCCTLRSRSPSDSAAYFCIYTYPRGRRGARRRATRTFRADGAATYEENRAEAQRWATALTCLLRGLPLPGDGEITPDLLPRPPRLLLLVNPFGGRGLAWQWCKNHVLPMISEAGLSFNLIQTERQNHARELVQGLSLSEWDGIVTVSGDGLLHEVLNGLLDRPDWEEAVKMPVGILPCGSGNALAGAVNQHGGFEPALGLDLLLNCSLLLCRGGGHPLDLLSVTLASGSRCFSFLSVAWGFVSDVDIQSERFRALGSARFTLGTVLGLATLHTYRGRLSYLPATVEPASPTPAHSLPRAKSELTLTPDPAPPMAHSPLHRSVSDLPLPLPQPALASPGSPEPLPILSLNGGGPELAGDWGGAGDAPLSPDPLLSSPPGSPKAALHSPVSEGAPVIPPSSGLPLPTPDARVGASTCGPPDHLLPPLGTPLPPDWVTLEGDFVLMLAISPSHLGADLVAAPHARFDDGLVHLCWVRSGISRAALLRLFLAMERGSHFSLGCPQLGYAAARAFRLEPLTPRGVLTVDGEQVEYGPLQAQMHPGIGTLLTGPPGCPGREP
The conditions noted are these: at 0.1 µM.

Experiment [3] deals with T1, Sphingosine kinase 2 (Homo sapiens). The conditions noted are these: at 1 µM.
The target of experiment [4] is Casein kinase II subunit alpha (Homo sapiens) (UniProt P68400). The conditions noted are these: at 0.1 µM.
Sequence of Casein kinase II subunit alpha (Homo sapiens) (P68400 whole entry, looked up): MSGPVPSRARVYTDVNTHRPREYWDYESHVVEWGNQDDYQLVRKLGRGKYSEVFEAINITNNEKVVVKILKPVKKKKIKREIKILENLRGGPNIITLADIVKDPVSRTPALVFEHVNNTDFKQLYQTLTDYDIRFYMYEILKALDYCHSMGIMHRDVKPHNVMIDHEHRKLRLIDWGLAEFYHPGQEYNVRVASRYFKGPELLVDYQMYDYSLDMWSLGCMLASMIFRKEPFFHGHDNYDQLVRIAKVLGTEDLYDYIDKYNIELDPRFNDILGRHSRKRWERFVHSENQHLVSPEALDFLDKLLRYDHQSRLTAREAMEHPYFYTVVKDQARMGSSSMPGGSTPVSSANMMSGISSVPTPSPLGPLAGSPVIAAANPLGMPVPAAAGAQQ
The target is the same in experiment [5]. The conditions noted are these: at 1 µM.
Experiment [6] concerns the target T2, Inhibitor of nuclear factor kappa-B kinase subunit alpha (Homo sapiens) (UniProt O15111).
T2 sequence (whole entry): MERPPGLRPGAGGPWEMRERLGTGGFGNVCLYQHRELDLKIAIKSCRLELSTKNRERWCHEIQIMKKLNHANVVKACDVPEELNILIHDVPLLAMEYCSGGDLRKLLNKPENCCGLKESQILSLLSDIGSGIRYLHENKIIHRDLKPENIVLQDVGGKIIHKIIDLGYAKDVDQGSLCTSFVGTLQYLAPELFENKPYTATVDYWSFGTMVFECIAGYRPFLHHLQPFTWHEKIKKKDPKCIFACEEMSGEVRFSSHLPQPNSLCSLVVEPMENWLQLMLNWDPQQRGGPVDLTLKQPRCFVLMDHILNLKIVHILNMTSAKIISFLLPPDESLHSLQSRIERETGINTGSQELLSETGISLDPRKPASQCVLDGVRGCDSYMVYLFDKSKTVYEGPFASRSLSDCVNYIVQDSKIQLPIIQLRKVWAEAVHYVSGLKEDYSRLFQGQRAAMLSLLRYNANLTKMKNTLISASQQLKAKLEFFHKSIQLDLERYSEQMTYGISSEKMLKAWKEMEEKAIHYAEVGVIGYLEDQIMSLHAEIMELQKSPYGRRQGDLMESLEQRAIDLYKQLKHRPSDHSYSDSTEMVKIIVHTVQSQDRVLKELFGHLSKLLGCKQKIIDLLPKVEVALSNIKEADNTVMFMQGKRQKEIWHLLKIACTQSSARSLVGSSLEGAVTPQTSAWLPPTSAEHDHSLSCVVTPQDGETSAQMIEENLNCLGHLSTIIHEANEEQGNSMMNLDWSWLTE
The conditions noted are these: at 0.1 µM.

Experiment [7] deals with T2, Inhibitor of nuclear factor kappa-B kinase subunit alpha (Homo sapiens). The conditions noted are these: at 1 µM.
Experiment [8] addresses T3, Inhibitor of nuclear factor kappa-B kinase subunit beta (Homo sapiens) (UniProt O14920).
T3 sequence (whole entry): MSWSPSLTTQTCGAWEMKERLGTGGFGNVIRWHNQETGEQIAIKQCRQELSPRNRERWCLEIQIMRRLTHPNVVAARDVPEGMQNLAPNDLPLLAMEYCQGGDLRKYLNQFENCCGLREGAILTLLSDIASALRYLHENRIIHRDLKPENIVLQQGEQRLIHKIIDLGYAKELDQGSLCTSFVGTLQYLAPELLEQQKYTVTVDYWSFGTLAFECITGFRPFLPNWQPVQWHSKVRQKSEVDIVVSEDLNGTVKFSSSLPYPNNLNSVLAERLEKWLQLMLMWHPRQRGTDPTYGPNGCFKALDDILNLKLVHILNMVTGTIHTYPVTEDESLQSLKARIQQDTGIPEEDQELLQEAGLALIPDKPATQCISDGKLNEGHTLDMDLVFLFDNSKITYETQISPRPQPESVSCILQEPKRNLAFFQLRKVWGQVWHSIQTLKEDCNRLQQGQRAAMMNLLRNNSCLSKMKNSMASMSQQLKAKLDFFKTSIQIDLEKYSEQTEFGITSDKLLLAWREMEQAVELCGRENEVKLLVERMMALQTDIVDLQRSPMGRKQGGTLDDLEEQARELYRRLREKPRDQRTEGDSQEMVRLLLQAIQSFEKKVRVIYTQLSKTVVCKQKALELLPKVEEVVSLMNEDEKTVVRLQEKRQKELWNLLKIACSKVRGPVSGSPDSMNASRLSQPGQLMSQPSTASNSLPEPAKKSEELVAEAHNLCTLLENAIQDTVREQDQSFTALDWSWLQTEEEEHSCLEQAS
The conditions noted are these: at 0.1 µM.

Experiment [9] addresses T3, Inhibitor of nuclear factor kappa-B kinase subunit beta (Homo sapiens). The conditions noted are these: at 1 µM.
Experiment [10] has as its target T4, Inhibitor of nuclear factor kappa-B kinase subunit epsilon (Homo sapiens) (UniProt Q14164).
T4 sequence (whole entry): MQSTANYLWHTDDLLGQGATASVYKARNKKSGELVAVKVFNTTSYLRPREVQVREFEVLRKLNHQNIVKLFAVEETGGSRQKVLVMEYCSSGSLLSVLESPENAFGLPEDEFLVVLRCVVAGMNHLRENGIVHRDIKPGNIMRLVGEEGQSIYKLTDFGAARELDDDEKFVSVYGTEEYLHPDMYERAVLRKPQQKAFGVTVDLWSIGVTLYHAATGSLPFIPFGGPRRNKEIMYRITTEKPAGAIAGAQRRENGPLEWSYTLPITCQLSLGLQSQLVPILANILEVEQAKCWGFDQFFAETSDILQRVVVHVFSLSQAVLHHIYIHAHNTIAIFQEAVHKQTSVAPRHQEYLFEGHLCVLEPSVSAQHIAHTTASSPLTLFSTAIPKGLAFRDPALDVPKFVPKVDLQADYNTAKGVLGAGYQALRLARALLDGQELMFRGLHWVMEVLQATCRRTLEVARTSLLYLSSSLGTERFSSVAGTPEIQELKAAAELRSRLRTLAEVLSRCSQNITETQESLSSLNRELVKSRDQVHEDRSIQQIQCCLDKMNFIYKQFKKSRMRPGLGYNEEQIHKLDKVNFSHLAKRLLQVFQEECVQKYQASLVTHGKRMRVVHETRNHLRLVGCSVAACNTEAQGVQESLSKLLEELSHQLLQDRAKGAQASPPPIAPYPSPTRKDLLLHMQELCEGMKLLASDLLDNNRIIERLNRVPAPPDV
The conditions noted are these: at 0.1 µM.

Experiment [11] has as its target T4, Inhibitor of nuclear factor kappa-B kinase subunit epsilon (Homo sapiens). The conditions noted are these: at 1 µM.
Experiment [12] addresses T5, Serine/threonine-protein kinase Nek1 (Homo sapiens) (UniProt Q96PY6).
T5 sequence (whole entry): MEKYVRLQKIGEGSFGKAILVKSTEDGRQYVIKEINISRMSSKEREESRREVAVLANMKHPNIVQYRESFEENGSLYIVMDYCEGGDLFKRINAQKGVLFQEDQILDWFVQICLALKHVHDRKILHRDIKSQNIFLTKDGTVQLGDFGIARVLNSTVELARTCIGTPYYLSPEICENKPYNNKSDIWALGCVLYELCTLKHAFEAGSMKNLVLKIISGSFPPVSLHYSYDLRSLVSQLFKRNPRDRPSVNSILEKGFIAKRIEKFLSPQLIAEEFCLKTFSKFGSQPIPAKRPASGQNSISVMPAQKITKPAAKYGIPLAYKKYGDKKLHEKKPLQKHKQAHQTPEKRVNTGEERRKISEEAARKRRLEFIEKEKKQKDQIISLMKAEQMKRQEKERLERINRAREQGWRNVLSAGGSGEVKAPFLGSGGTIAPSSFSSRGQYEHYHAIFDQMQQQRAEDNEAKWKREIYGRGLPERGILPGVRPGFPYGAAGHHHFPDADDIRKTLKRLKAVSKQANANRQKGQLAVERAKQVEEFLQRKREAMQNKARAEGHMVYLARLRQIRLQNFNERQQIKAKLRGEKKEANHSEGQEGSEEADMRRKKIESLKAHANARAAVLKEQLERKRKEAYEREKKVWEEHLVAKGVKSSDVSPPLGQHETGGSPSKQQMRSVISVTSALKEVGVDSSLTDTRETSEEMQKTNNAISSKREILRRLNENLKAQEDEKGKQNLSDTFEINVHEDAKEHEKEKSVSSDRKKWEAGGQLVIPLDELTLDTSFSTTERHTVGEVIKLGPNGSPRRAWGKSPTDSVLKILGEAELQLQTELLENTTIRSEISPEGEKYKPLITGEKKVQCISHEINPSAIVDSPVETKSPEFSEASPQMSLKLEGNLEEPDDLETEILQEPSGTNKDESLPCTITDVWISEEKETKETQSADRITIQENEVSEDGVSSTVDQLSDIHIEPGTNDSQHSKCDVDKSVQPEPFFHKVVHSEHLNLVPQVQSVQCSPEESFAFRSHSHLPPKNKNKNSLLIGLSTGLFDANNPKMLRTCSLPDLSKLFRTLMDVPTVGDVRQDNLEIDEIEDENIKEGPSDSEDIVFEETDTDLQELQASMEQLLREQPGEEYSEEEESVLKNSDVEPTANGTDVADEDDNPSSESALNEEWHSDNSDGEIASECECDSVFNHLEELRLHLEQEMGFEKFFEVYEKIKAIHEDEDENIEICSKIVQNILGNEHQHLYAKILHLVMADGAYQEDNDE
The conditions noted are these: at 0.1 µM.

For experiment [13], the target named is T5, Serine/threonine-protein kinase Nek1 (Homo sapiens). The conditions noted are these: at 1 µM.
Experiment [14] addresses T6, Serine/threonine-protein kinase Nek2 (Homo sapiens) (UniProt P51955).
T6 sequence (whole entry): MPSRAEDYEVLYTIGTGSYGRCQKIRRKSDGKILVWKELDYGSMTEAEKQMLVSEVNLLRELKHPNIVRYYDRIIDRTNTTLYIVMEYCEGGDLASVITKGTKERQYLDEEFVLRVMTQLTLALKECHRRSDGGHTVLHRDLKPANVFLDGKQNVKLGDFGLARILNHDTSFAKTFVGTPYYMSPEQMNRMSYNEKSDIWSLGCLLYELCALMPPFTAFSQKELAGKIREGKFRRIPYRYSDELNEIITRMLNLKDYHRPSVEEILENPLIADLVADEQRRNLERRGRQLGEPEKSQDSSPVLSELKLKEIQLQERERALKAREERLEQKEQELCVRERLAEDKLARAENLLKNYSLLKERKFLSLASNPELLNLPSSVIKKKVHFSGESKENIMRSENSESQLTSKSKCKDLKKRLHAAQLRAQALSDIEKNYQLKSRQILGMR
The conditions noted are these: at 0.1 µM.

Experiment [15] concerns the target T6, Serine/threonine-protein kinase Nek2 (Homo sapiens). The conditions noted are these: at 1 µM.
Experiment [16] deals with Serine/threonine-protein kinase Nek6 (Homo sapiens) (UniProt Q9HC98). The conditions noted are these: at 0.1 µM.
Sequence of Serine/threonine-protein kinase Nek6 (Homo sapiens) (Q9HC98 whole entry): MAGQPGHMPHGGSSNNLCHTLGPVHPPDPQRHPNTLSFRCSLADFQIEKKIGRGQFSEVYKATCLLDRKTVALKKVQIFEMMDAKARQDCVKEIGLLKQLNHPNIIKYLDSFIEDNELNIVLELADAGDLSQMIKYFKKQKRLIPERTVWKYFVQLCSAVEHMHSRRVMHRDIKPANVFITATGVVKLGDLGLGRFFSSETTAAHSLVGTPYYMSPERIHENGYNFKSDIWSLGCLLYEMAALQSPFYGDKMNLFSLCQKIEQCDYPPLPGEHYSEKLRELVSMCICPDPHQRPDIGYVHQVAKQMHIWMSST
Experiment [17] shares this target. The conditions noted are these: at 1 µM.
In experiment [18] the target is Serine/threonine-protein kinase Nek7 (Homo sapiens) (UniProt Q8TDX7). The conditions noted are these: at 0.1 µM.
Sequence of Serine/threonine-protein kinase Nek7 (Homo sapiens) (Q8TDX7 whole entry, looked up): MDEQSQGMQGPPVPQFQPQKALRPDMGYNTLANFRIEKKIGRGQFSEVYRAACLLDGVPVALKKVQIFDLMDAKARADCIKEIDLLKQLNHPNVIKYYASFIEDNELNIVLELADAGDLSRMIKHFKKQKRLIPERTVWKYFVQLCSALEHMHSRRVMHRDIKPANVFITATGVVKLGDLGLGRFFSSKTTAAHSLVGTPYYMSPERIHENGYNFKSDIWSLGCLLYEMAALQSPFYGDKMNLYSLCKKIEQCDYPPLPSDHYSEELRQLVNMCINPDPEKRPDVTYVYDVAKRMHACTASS
For experiment [19] the target is unchanged. The conditions noted are these: at 1 µM.
For experiment [20], the target named is T7, Serine/threonine-protein kinase Nek9 (Homo sapiens) (UniProt Q8TD19).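 Further: reported value is the mean percent inhibition of NEK9.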
T7 sequence (whole entry): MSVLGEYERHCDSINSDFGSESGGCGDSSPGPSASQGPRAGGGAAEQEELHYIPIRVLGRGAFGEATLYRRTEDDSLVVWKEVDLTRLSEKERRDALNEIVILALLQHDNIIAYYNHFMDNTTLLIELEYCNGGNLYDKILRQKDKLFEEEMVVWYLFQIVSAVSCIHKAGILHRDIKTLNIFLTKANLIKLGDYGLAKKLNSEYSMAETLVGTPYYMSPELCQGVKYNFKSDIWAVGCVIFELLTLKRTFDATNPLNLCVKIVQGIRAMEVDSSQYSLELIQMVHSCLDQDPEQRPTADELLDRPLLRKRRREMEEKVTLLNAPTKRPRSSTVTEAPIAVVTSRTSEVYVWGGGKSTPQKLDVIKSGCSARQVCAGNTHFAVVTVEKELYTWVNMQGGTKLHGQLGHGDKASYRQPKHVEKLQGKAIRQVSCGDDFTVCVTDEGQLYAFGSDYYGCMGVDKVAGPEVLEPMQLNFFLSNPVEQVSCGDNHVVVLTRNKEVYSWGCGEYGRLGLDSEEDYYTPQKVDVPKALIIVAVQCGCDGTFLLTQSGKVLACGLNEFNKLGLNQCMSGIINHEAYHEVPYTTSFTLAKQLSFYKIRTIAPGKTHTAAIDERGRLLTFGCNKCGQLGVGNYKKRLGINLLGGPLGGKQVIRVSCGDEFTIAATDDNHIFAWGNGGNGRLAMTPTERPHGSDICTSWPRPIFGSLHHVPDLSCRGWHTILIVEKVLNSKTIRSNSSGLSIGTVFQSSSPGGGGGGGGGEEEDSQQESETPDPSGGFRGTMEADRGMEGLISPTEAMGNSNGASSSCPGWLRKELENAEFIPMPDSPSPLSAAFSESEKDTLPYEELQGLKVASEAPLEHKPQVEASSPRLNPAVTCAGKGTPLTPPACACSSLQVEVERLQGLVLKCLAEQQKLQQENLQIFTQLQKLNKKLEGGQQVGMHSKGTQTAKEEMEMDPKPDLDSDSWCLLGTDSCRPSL
The conditions noted are these: at 0.1 µM.

Sequence of Sphingosine kinase 1 (Homo sapiens) (Q9NYA1 whole entry): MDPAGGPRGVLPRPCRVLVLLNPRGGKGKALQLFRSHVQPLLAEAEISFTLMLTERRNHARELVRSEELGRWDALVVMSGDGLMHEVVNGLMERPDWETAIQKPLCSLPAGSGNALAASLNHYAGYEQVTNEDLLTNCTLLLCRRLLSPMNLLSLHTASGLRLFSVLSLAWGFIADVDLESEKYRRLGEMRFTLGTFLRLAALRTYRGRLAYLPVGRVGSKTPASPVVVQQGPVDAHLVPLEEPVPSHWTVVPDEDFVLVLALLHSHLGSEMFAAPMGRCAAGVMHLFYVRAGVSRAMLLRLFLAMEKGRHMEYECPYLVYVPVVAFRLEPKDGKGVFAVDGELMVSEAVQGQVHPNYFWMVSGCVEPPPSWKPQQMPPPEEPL

On to `Fc1ccc(-c2nc3n(c2-c2ccncc2)CCS3)cc1`, for which the inhibition in [1] is -0.03%; in [2], -0.14%; in experiment [3] it was -0.18%; in experiment [4], 0.53%; in experiment [5] it was -1.41%; in experiment [6], 5.66%. The inhibition in [7] was 4.06%; in [8], 6.22%; in experiment [9], 4.63%; in experiment [10], 5.03%; in [11], 4.11%; in experiment [12], 2.77%. Further, the inhibition in [13] came to 2.98%; in experiment [14] it was 4.83%; in experiment [15], 4.36%; in [16], 0.55%; in experiment [17], 0.72%; in experiment [18], 5.52%. Moreover, the values for the inhibition in [19] and in experiment [20] were 2.5% and 2.21%, respectively.
